A number with no mark means an inactive call. Results filed as inconclusive are left out. The source made the active and inactive calls.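 The calls were made as follows, unless noted: active = cell viability at or below a set limit in both duplicate runs, the limit being the all-compound median minus 4 SD (cut at about 23% in these data, passing the limit was not always enough); inconclusive = no clear call, values can overlap the other calls; inactive = the rest.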
Assay: doxorubicin toxicity protection in MRP-1 cells – H69AR cells, CellTiter-Glo, duplicate, MRP-1 activator project, pilot screen (AID 807;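 active = viability increase at or above a cutoff of the median across tested compounds plus 3 SD, cut at about 8.5% in these data, passing the limit was not always enough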;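 also: compound pretreatment 18-22 h then 72 h combined with doxorubicin; 0% = doxorubicin alone and 100% = vehicle without doxorubicin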)
Conditions: H69AR viability with doxorubicin, CellTiter-Glo luminescence; at 10 µM; active compounds read high

Compared with `Cc1cc(C(=O)NCc2ccc3c(c2)OCO3)n(-c2ccccc2)n1`, `Cc1oc(-c2cccs2)nc1CS(=O)CC(=O)NCCc1ccccc1` (stereo not given) is lower in viability increase: -0.01% for the first, -0.31% for the second.

First: CCOc1ccc(C(=O)Nn2cnnc2)cc1
Second: CCOc1cccc(C(=O)Nc2cccc(-c3nnc(-c4ccccc4)o3)c2)c1
The viability increase of the first is higher: 0.25% for the first, -3% for the second.

Compared with `COc1ccc(C(=O)Nc2c(N)nc(SCC(=O)N3CCCCCC3)[nH]c2=O)cc1OC`, `Cn1c(C(=O)N2CCCCCC2)cc2c(=O)n(C)c3ccccc3c21` is lower in viability increase: -0.26% for the first, -3.27% for the second.

Compared with `Cc1nnc(NC(=O)CSc2nnc(Cc3cccn3C)n2C)s1`, `CCOC(=O)CSc1nnc(Cn2c(=O)sc3ccccc32)n1-c1ccccc1C` is lower in viability increase: -0.3% for the first, -1.07% for the second.

Compared with `O=C(c1ccccn1)N(CC1CCCO1)C1(C(=O)NC2CCCCC2)CCCCC1` (stereo not given), `CC(=O)c1cccc(NC(=O)C2CCCC2)c1` is higher in viability increase: -0.31% for the first, -0.26% for the second.

Going from `O=C(Cc1n[nH]c(=O)c2ccccc12)NCc1ccccn1` to `O=C(NC(Nc1ncccn1)C(=O)c1ccccc1)c1ccccc1` (stereo not given), the viability increase falls from -0.08% to -0.49%.

Compared with `COC(=O)c1ccccc1NC(=O)CSc1nc(N)cc(N)n1`, `COC(=O)c1c(C)nc(C)c2c(=O)oc3ccccc3c12` is higher in viability increase: -2.46% for the first, 0.64% for the second.

Compared with `COc1ccc(C2(CNC(C)=O)CCOCC2)cc1OC`, `COc1ccc(N2CSC3=C(C#N)C(c4ccc(OC)c(OC)c4)CC(=O)N3C2)c(OC)c1` (stereo not given) is lower in viability increase: 1.21% for the first, -4.13% for the second.

First: CCc1ccc(-c2nc(C(N)=O)c3[nH]c(=O)n(-c4ccccc4OC)c3n2)cc1
Second: CSc1nnc2c(n1)OC(c1ccc(C(=O)O)cc1)N(C(C)=O)c1ccccc1-2 (stereo not given)
The viability increase of the first is lower: -8.43% for the first, 0.23% for the second.

First: Cc1ccccc1-c1nc(CN2CCC(C(=O)O)CC2)c(C)o1
Second: Cc1ccc(-c2nc(CS(=O)(=O)CC(=O)N3CCc4ccccc4C3)c(C)o2)cc1
The viability increase of the first is higher: -0.95% for the first, -2.25% for the second.

Compared with `Cc1ccc(C)c(NC(=O)CS(=O)(=O)c2c[nH]c3ccccc23)c1`, `O=C1CCc2cc(S(=O)(=O)NC(Cc3ccccc3)C(=O)NCC3CCCO3)ccc2N1` (stereo not given) is higher in viability increase: -2.95% for the first, -2.76% for the second.

Going from `CC(C)CNC1=CC(=O)CC(c2ccco2)C1` (stereo not given) to `CCSC1=C(C#N)C(c2ccccc2C)CC(=O)N1` (stereo not given), the viability increase falls from -1.92% to -2.22%.

Going from `CCOC(=O)c1ccc2nc(NC(=O)C(C)C)sc2c1` to `COc1ccc(Cl)cc1C(=O)N(Cc1nc(-c2cccc(C)c2)no1)C(C)C`, the viability increase rises from -6.61% to 0.87%.

First: CCCOC(=O)C1=C(C)NC2=C(C(=O)CC(C)(C)C2)C1c1ccc(N(C)C)cc1 (stereo not given)
Second: CC1(C)CC(=O)c2sc(NC(=O)CN3C(=O)CCC3=O)nc2C1
The viability increase of the first is lower: -2.59% for the first, -1.54% for the second.

Going from `CCOC(=O)N1CCN(C(=O)Cn2ncc3ccccc32)CC1` to `CCOC(=O)N1CCN(C(=O)CCSc2ccccc2)CC1`, the viability increase rises from -1.62% to 0.84%.

Compared with `CCCCn1c(CCNC(=O)CC)nc2ccccc21`, `CN1CCN(CCCNC(=O)c2ccc3c(c2)N(Cc2ccccc2)CCS3)CC1` is lower in viability increase: -1.11% for the first, -5.47% for the second.

Compared with `O=C(Nc1nc2c(Cl)ccc(Cl)c2s1)c1ccco1`, `O=C(NCc1ccco1)C1CCN(S(=O)(=O)c2cccc3cccnc23)CC1` is higher in viability increase: -6.22% for the first, -2.72% for the second.

Going from `O=C(CSCC(=O)N1CCOCC1)Nc1ccccc1` to `O=C(NC(O)C(=O)c1ccccc1)c1cccs1` (stereo not given), the viability increase falls from -0.42% to -3.2%.

Compared with `Cc1cc(NC(=O)NC2(C(F)(F)F)Oc3ccc(Cl)cc3O2)no1` (stereo not given), `O=C(NCCN1CCCCC1)c1ccc2c(c1)OCCO2` is higher in viability increase: -5.78% for the first, -1.4% for the second.

Compared with `COc1ccccc1N1CSC2=C(C#N)C(c3ccc(SC)cc3)CC(=O)N2C1` (stereo not given), `CC1C(c2ccccc2)=[N+]([O-])C2(CCCC2)N1O` (stereo not given) is higher in viability increase: -5.15% for the first, -3.01% for the second.

Assay: viability of HCT116 without oncogenic beta-catenin – human colon tumor cells, pilot screen (AID 823);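 also: 0% = wells killed by 20 µM Hyamine and 100% = untreated DMSO cell wells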
Conditions: HCT116 beta-catenin knockout viability, CellTiter-Glo, 60 h; at 10 µM; active compounds read low

First: Cc1cc(C(=O)NCc2ccc3c(c2)OCO3)n(-c2ccccc2)n1
Second: Cc1oc(-c2cccs2)nc1CS(=O)CC(=O)NCCc1ccccc1 (stereo not given)
The viability of the first is higher: 92.2% for the first, 86.1% for the second.

Going from `CCOc1ccc(C(=O)Nn2cnnc2)cc1` to `CCOc1cccc(C(=O)Nc2cccc(-c3nnc(-c4ccccc4)o3)c2)c1`, the viability falls from 104% to 51.9%.

First: COc1ccc(C(=O)Nc2c(N)nc(SCC(=O)N3CCCCCC3)[nH]c2=O)cc1OC
Second: Cn1c(C(=O)N2CCCCCC2)cc2c(=O)n(C)c3ccccc3c21
The viability of the first is higher: 96.8% for the first, 94.9% for the second.

First: Cc1nnc(NC(=O)CSc2nnc(Cc3cccn3C)n2C)s1
Second: CCOC(=O)CSc1nnc(Cn2c(=O)sc3ccccc32)n1-c1ccccc1C
The viability of the first is higher: 98.8% for the first, 96.2% for the second.

Going from `O=C(c1ccccn1)N(CC1CCCO1)C1(C(=O)NC2CCCCC2)CCCCC1` (stereo not given) to `CC(=O)c1cccc(NC(=O)C2CCCC2)c1`, the viability rises from 85.5% to 102%.

First: O=C(Cc1n[nH]c(=O)c2ccccc12)NCc1ccccn1
Second: O=C(NC(Nc1ncccn1)C(=O)c1ccccc1)c1ccccc1 (stereo not given)
The viability of the first is higher: 103% for the first, 96.6% for the second.

First: COC(=O)c1ccccc1NC(=O)CSc1nc(N)cc(N)n1
Second: COC(=O)c1c(C)nc(C)c2c(=O)oc3ccccc3c12
The viability of the first is lower: 94.1% for the first, 102% for the second.

Compared with `COc1ccc(C2(CNC(C)=O)CCOCC2)cc1OC`, `COc1ccc(N2CSC3=C(C#N)C(c4ccc(OC)c(OC)c4)CC(=O)N3C2)c(OC)c1` (stereo not given) is lower in viability: 103% for the first, 79.5% for the second.

Compared with `Cc1ccccc1-c1nc(CN2CCC(C(=O)O)CC2)c(C)o1`, `Cc1ccc(-c2nc(CS(=O)(=O)CC(=O)N3CCc4ccccc4C3)c(C)o2)cc1` is lower in viability: 103% for the first, 67.4% for the second.

Compared with `Cc1ccc(C)c(NC(=O)CS(=O)(=O)c2c[nH]c3ccccc23)c1`, `O=C1CCc2cc(S(=O)(=O)NC(Cc3ccccc3)C(=O)NCC3CCCO3)ccc2N1` (stereo not given) is lower in viability: 96.5% for the first, 94.3% for the second.

`CSc1nnc2c(n1)OC(c1ccc(C(=O)O)cc1)N(C(C)=O)c1ccccc1-2` (stereo not given) and `COc1ccccc1N1CSC2=C(C#N)C(c3ccc(SC)cc3)CC(=O)N2C1` (stereo not given) are the same in viability: 102% for the first, 102% for the second.

Going from `CC(C)CNC1=CC(=O)CC(c2ccco2)C1` (stereo not given) to `CCSC1=C(C#N)C(c2ccccc2C)CC(=O)N1` (stereo not given), the viability rises from 91.5% to 92.5%.

Going from `CCOC(=O)c1ccc2nc(NC(=O)C(C)C)sc2c1` to `COc1ccc(Cl)cc1C(=O)N(Cc1nc(-c2cccc(C)c2)no1)C(C)C`, the viability falls from 78.6% to 58.8%.

Going from `CCCOC(=O)C1=C(C)NC2=C(C(=O)CC(C)(C)C2)C1c1ccc(N(C)C)cc1` (stereo not given) to `CC1(C)CC(=O)c2sc(NC(=O)CN3C(=O)CCC3=O)nc2C1`, the viability rises from 90.8% to 103%.

First: CCOC(=O)N1CCN(C(=O)Cn2ncc3ccccc32)CC1
Second: CCOC(=O)N1CCN(C(=O)CCSc2ccccc2)CC1
The viability of the first is higher: 105% for the first, 99.7% for the second.

Going from `CCCCn1c(CCNC(=O)CC)nc2ccccc21` to `CN1CCN(CCCNC(=O)c2ccc3c(c2)N(Cc2ccccc2)CCS3)CC1`, the viability falls from 98.8% to 64.8%.

Going from `O=C(Nc1nc2c(Cl)ccc(Cl)c2s1)c1ccco1` to `O=C(NCc1ccco1)C1CCN(S(=O)(=O)c2cccc3cccnc23)CC1`, the viability rises from 90.1% to 99.4%.

Going from `O=C(CSCC(=O)N1CCOCC1)Nc1ccccc1` to `O=C(NC(O)C(=O)c1ccccc1)c1cccs1` (stereo not given), the viability falls from 97.2% to 95.4%.

First: Cc1cc(NC(=O)NC2(C(F)(F)F)Oc3ccc(Cl)cc3O2)no1 (stereo not given)
Second: O=C(NCCN1CCCCC1)c1ccc2c(c1)OCCO2
The viability of the first is lower: 32.6% for the first, 102% for the second.

For `CC1C(c2ccccc2)=[N+]([O-])C2(CCCC2)N1O` (stereo not given), the viability was 97%.

In the case of `CCc1ccc(-c2nc(C(N)=O)c3[nH]c(=O)n(-c4ccccc4OC)c3n2)cc1`, the viability was 15.6% (active).

— PubChem BioAssay
